Measurements taken from PubChem BioAssay (NCI).
About 79,000 compounds went through this panel and 15% of them were active in at least one assay; those are over-represented in the sample as a whole. Cut-off read from the data, not from the text of the source: active = growth inhibition above about 70%; inactive = the rest. Where a SMILES comes first, the peptide text is derived from it.

Experiments:
[1] = NCI Yeast Anticancer Drug Screen. Data for the rad50 strain (AID 155);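 note: 0% = growth of vehicle-only cultures of the same strain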; conditions: S. cerevisiae rad50 strain growth inhibition; at 50.0 µM; hits give high values
Method in brief: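 DNA repair mutant yeast, compound exposure, growth read-out; inhibition is taken relative to vehicle.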

[2] = NCI Yeast Anticancer Drug Screen. Data for the mec2-1 strain (AID 157); conditions: S. cerevisiae mec2-1 strain, at 50.0 µM, hits give high values
Method in brief: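 Test agents were screened against the mec2-1 yeast strain, with defined DNA repair or cell cycle alteration. Growth was scored as inhibition against vehicle-only controls.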

[3] = NCI Yeast Anticancer Drug Screen. Data for the sgs1 mgt1 strain (AID 161);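 note: 0% = growth of cultures given vehicle only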; conditions: S. cerevisiae sgs1 mgt1 strain, at 50.0 µM, hits give high values
Method in brief: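 Inhibition of yeast growth, normalised to vehicle-treated controls, is reported for a strain bearing genetic alterations in DNA damage repair.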

[4] = NCI Yeast Anticancer Drug Screen. Data for the cln2 rad14 strain (AID 165);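 note: 0% = growth equal to vehicle treated cultures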; conditions: S. cerevisiae cln2 rad14 strain, at 50.0 µM, hits give high values
Method in brief: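 Growth of compound-exposed yeast (cln2 rad14 genotype) measured and expressed as inhibition relative to vehicle.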

[5] = NCI Yeast Anticancer Drug Screen. Data for the bub3 strain (AID 167); conditions: S. cerevisiae bub3 mutant strain, at 50.0 µM, hits give high values
Method in brief: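 In this screen, a yeast mutant lacking normal mitotic checkpoint function is challenged with compound. Relative growth versus vehicle gives the inhibition value.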

[6] = NCI Yeast Anticancer Drug Screen. Data for the mlh1 rad18 strain (AID 175); conditions: S. cerevisiae mlh1 rad18 strain growth inhibition; at 50.0 µM; hits give high values
Method in brief: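 In this whole-cell yeast screen, a strain with altered DNA damage repair is challenged with compound, and its growth is measured against matched vehicle-treated controls.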

Measured: growth inhibition

Cc1ccccc1-n1c(C)nc2cc(NCC(=O)c3ccccc3)ccc2c1=O
inactive: [1] 32.9% | [2] -9.8% | [3] -2.3% | [4] -0.5% | [5] -1.6% | [6] 4%

O=[N+]([O-])c1ccc(-c2csc(N=Nc3c(O)[nH]c4ccccc34)n2)cc1
inactive: [1] -31.2% | [2] -20.2% | [3] -22.4% | [4] -16.7% | [5] -31.4% | [6] -46.4%

CC(=O)Nc1ccc(NS(=O)(=O)c2ccc3nc(C)n(NS(=O)(=O)c4ccc(NC(C)=O)cc4)c(=O)c3c2)cc1
inactive: [1] 29.1% | [2] 38% | [3] 29.1% | [4] 15.4% | [5] 39.2% | [6] 15.3%

COc1ccc(C2S/C(=C\c3cccc(O)c3)C(=O)N2NC(=O)Cc2ccccc2)cc1 (configuration not stated)
inactive: [1] -15.3% | [2] -34.5% | [3] -6.2% | [4] -46.5% | [5] -1.2% | [6] 10.9%

CC(=O)Nc1ccc(Cc2cc([N+](=O)[O-])cc([N+](=O)[O-])c2)cc1
inactive: [1] -0.1% | [2] -14.6% | [3] 2.75% | [4] -50.9% | [5] 24.9% | [6] -18.6%

CC(=O)N/N=C/c1cccc([N+](=O)[O-])c1
inactive: [1] -6.25% | [2] 5.15% | [3] -4.55% | [4] -35.8% | [5] -19.9% | [6] -7.9%

COC(=O)C(CNc1ccc(S(N)(=O)=O)cc1)=[N+]=[N-]
inactive: [1] 7.4% | [2] 13.3% | [3] 0.95% | [4] -12.8% | [5] 6.25% | [6] 11.2%

CC(=O)NC(CO)C(=O)NC(Cc1ccc(O)cc1)C(=O)NCC(N)=O (stereo not drawn) (Ac-Ser-Tyr-Gly-NH2; configuration not given here)
inactive: [1] -26.7% | [2] -23.5% | [3] -9.4% | [4] 18.8% | [5] 10.9% | [6] -6.8%

COc1ccc(C(C)=O)cc1C=O
inactive: [1] 1.4% | [2] 9.65% | [3] -2.65% | [4] -13.2% | [5] -20.1% | [6] 16.2%

COc1ccc(-c2cc(N)c3c(c2O)C(=O)c2c(N)ccc(O)c2C3=O)cc1
inactive: [1] 13.3% | [2] 4.75% | [3] 4.75% | [4] -23.6% | [5] -4.65% | [6] 9.25%

C=CS(=O)CCCCCCC (configuration not stated)
inactive: [1] 25.1% | [2] -1.3% | [3] -13.9% | [4] -68.5% | [5] 4.45% | [6] -34.4%

Nc1nc(SC2CCCCC2)nc2c1ncn2C1OC(CO)C(O)C1O (configuration not stated)
inactive: [1] -49.5% | [2] -33% | [3] -8.15% | [4] 0.7% | [5] -4.75% | [6] -13.7%

COc1ccc(CSCc2cc(OC)c(OC)c(OC)c2)cc1
inactive: [1] -13.5% | [2] 16.8% | [3] -24.1% | [4] 0.3% | [5] 51.2% | [6] -2.15%

CCOC(=O)c1c(N)[nH]c(SSc2[nH]c(N)c(C(=O)OCC)c2C(=O)OCC)c1C(=O)OCC
inactive: [1] 25.6% | [2] 3.85% | [3] 30.3% | [4] 13.7% | [5] 17.8% | [6] 20.3%

O=C(CCCn1cnc([N+](=O)[O-])n1)NCCn1ccnc1[N+](=O)[O-]
inactive: [1] -3.1% | [2] -7.3% | [3] -10.3% | [4] -5.1% | [5] -13.6% | [6] -26.3%

CSc1ccc2c(cc1=O)[C@@H](NC(=O)c1ccc([N+](=O)[O-])cc1)CCc1cc(O)c(O)c(O)c1-2
inactive: [1] 37.3% | [2] 33.5% | [3] 39.2% | [4] 23.1% | [5] 43.8% | [6] 50%

COC(=O)C1(O)CCC(C)CC1 (configuration not stated)
inactive: [1] 14.4% | [2] -9.25% | [3] -8.65% | [4] -26.3% | [5] 2.1% | [6] 14.8%

CCOC(=O)c1nc2ccccc2nc1Nc1ccc(F)cc1
inactive: [1] -2.35% | [2] -7.5% | [3] 1.75% | [4] 1.05% | [5] -21.1% | [6] -38%

CCOc1cc(/C=C2/C=C(c3ccc(OC)cc3)OC2=O)ccc1O
inactive: [1] -13.9% | [2] 0.5% | [3] 4.5% | [4] -19.1% | [5] 2.75% | [6] -0.7%

COc1cccc(C=O)c1[O-].COc1cccc(C=O)c1[O-].[Zn+2]
inactive: [1] 52.4% | [2] 17.9% | [3] 56.7% | [4] 32.2% | [5] 11.8% | [6] 66%

CCOC(=O)Nc1n[nH]nc1Cl
inactive: [1] -21.5% | [2] -10.1% | [3] 25.1% | [4] -20.9% | [5] -20.1% | [6] -12.7%

CC(=O)OCC(=O)[C@@]1(O)CC[C@H]2[C@@H]3CC[C@H]4[C@H](Br)C(=O)CC[C@]4(C)[C@H]3C(=O)C[C@@]21C
inactive: [1] -20.1% | [2] -33.1% | [3] -11.3% | [4] -12.8% | [5] -8.1% | [6] -23.9%

CSc1nc(C)c(CCOC(C)=O)c(Cl)n1
inactive: [1] -18.1% | [2] -19.4% | [3] -16.2% | [4] -0.25% | [5] 17.1% | [6] 4.25%

C=CCC(C(=O)O)c1ccccc1 (configuration not stated)
inactive: [1] -11.2% | [2] -12.2% | [3] -5.2% | [4] -29.9% | [5] -14.6% | [6] 1.75%

Cc1ccc(NS(=O)(=O)c2ccc(F)cc2)c(C)c1
inactive: [1] 15.4% | [2] 19.1% | [3] -2% | [4] -14.2% | [5] -0.2% | [6] -9.15%

Cc1ccc(O)c(C2CC(C#N)CCN2C)c1 (configuration not stated)
inactive: [1] -0.65% | [2] -12.2% | [3] -16.5% | [4] -6.35% | [5] -18.9% | [6] -7.3%

CN(C)c1c(F)c(F)c(N=Nc2ccccc2)c(F)c1F
inactive: [1] 0.75% | [2] -2.6% | [3] 1.15% | [4] -3.15% | [5] 16.8% | [6] -12.1%

CCOC(=O)C1=CC2CCOC2O1 (configuration not stated)
inactive: [1] -19.8% | [2] -14.8% | [3] 5.85% | [4] -28.7% | [5] -9.5% | [6] 5.5%

CCOC(=O)c1ccc(OC)c2[nH]c3c(c(=O)c12)C(=O)c1[nH]c2c(OC)ccc(C(=O)OCC)c2c(=O)c1C3=O
inactive: [1] -25.4% | [2] 15.6% | [3] -23.2% | [4] -17.9% | [5] -0.25% | [6] -25.2%

Cc1ccc(NC(=O)Oc2ccc(Br)cc2)c([N+](=O)[O-])c1
inactive: [1] 20.4% | [2] 16.9% | [3] 16.3% | [4] 16.3% | [5] 11.3% | [6] 13.8%

CC(C)(C#N)NC(=O)NC(C)(C)C(N)=O
inactive: [1] -4.1% | [2] 2.25% | [3] -3.25% | [4] -50.2% | [5] 9.5% | [6] -1.4%

COC(=O)C1C(O)C(C(=O)OC)C(C)N(C)C1C (configuration not stated)
inactive: [1] 7.35% | [2] -14.4% | [3] -41.5% | [4] -26.1% | [5] -18.2% | [6] -4.45%

O=[N+]([O-])c1ccc(C=NC23CC4CC(CC(C4)C2)C3)cc1
inactive: [1] -8.05% | [2] -11.1% | [3] -0.35% | [4] 14.2% | [5] 5.55% | [6] -3.9%

Oc1ccccc1CN=Cc1ccccc1
inactive: [1] 7.45% | [2] 4.1% | [3] -4.25% | [4] -0.5% | [5] -27.2% | [6] 4.85%

CCCCCCCCCCOC(=O)c1ccccc1O
inactive: [1] -4.95% | [2] -7.15% | [3] 3.1% | [4] -111% | [5] 4.4% | [6] -10.4%

CN(C)C(=NN)N(C)C
inactive: [1] 0.5% | [2] -2.3% | [3] 1.55% | [4] -34% | [5] 3.6% | [6] -3.9%

CCCCN(CCCC)CC(O)c1cc(-c2cc(C(O)CN(CCCC)CCCC)c3ccccc3n2)nc2ccccc12 (configuration not stated)
inactive: [1] 50.9% | [2] -8.2% | [3] 46.1% | [4] -6.85% | [5] 5.3% | [6] 32.4%
